Assay results reported in the supplement of paper PMC10127200.
Where a name gives a salt, the structure may show the parent alone.

These compounds were tested on 786-O (assay: Euclidean distance of Cell Painting phenotypic profile (signed KS, 77 features) to DMSO centroid (dimensionless distance); 5 or 10 uM (library dependent); higher = stronger phenotypic change vs DMSO (phenoactivity)). Conditions: 48 h.
In short: (§1)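 Five cancer lines, together with a healthy fibroblast line, received library compounds for 48 h at a library-dependent 10 or 5 uM and 0.1% DMSO final. Harmony then derived 77 features from confocal 20X images (9 fields/well) of the stained cells, scoring each as a signed Kolmogorov-Smirnov statistic against same-plate vehicle wells. After plate-position correction, correlation weighting and replicate averaging at the top dose, phenoactivity was taken as each profile's Euclidean distance to the median vehicle profile.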
Compound CNC(=O)c1ccc2cc([C@@]3(O)CCn4cncc43)ccc2c1 [TAK-700 (Orteronel)] has an Euclidean distance of 0.951.
In the case of CC1(C)OC[C@@H](COC(=O)CCc2ccc(OC[C@@H](O)CNCCNC(=O)N3CCOCC3)cc2)O1 [Landiolol hydrochloride], the Euclidean distance is reported as 1.18.
Work on CS(=O)(=O)c1ccc(C2=C(c3ccccc3)C(=O)OC2)cc1 [Rofecoxib] yielded an Euclidean distance of 1.05.
C=C1[C@H](CO)[C@@H](O)C[C@@H]1n1cnc2c(=O)[nH]c(N)nc21 [Entecavir] was tested, and the Euclidean distance was 1.46.
Compound CO[C@H]1C[C@@H]2CC[C@@H](C)[C@@](O)(O2)C(=O)C(=O)N2CCCC[C@H]2C(=O)O[C@H]([C@H](C)C[C@@H]2CC[C@@H](O)[C@H](OC)C2)CC(=O)[C@H](C)/C=C(\C)[C@@H](O)[C@@H](OC)C(=O)[C@H](C)C[C@H](C)/C=C/C=C/C=C/1C [Rapamycin (Sirolimus)] has an Euclidean distance of 2.74.
c1ccc2c(c1)CCCC2C1=NCCN1 (stereo not given) [Tetryzoline] was tested, and the Euclidean distance was 1.41.
Work on Nc1ccc(S(=O)(=O)Nc2cnc3ccccc3n2)cc1 [Sulfaquinoxaline sodium] yielded an Euclidean distance of 0.778.
Work on NC(=O)N1CCC(CC(=O)N2CCC([C@H]3c4ncc(Br)cc4CCc4cc(Cl)cc(Br)c43)CC2)CC1 [Lonafarnib] yielded an Euclidean distance of 2.24.
For CNC[C@H](O)c1cccc(O)c1 [Phenylephrine HCl], the Euclidean distance was 1.46.
CCn1cc(C(=O)O)c(=O)c2cc(F)c(N3CCNCC3)nc21 [Enoxacin Sesquihydrate] was tested, and the Euclidean distance was 1.35.

What follows are compounds tested on A549 in the same assay as above. Conditions: 48 h.
In short: as §1
Work on CCCc1nn(C)c2c(=O)[nH]c(-c3cc(S(=O)(=O)N4CCN(C)CC4)ccc3OCC)nc12 [Sildenafil Mesylate] yielded an Euclidean distance of 0.763.
Work on Cc1cnc(Nc2ccc(N3CCN(C)CC3)cc2)nc1Nc1cccc(S(=O)(=O)NC(C)(C)C)c1 yielded an Euclidean distance of 4.93.
Cc1cc2ncc(C(=O)NCC(C)(C)NCC(=O)N3CCC[C@H]3C#N)cn2n1 [Anagliptin] was tested, and the Euclidean distance was 1.14.
Work on O=C(OCc1ccccc1)c1ccccc1 [Benzyl benzoate] yielded an Euclidean distance of 1.28.
With CO[C@H]1C[C@@H]2CC[C@@H](C)[C@@](O)(O2)C(=O)C(=O)N2CCCC[C@H]2C(=O)O[C@H]([C@H](C)C[C@@H]2CC[C@@H](OC(=O)C(C)(CO)CO)[C@H](OC)C2)CC(=O)[C@H](C)/C=C(\C)[C@@H](O)[C@@H](OC)C(=O)[C@H](C)C[C@H](C)/C=C/C=C/C=C/1C the Euclidean distance was 1.74.
CCS(=O)(=O)c1cccc(-c2cc(C(=O)NC3CCN(C)CC3)c(C)c3[nH]c4ncc(C)cc4c23)c1 was tested, and the Euclidean distance was 3.9.
Work on NC(=O)c1ccccc1O [Salicylamide] yielded an Euclidean distance of 1.58.
CC(C(=O)O)c1ccc(C(=O)c2cccs2)cc1 (stereo not given) [Suprofen] gave an Euclidean distance of 0.825.
CCCCCCCCCC(=O)N[C@H]1[C@H](Oc2c3cc4cc2Oc2ccc(cc2Cl)[C@@H](O[C@@H]2O[C@H](CO)[C@@H](O)[C@H](O)[C@H]2NC(C)=O)[C@@H]2NC(=O)[C@H](NC(=O)[C@@H]4NC(=O)[C@H]4NC(=O)[C@@H](Cc5ccc(c(Cl)c5)O3)NC(=O)[C@H](N)c3ccc(O)c(c3)Oc3cc(O)cc4c3)c3ccc(O)c(c3)-c3c(OC4O[C@H](CO)[C@@H](O)[C@H](O)[C@@H]4O)cc(O)cc3[C@@H](C(=O)O)NC2=O)O[C@H](CO)[C@@H](O)[C@@H]1O (stereo not given in full) [Teicoplanin] gave an Euclidean distance of 1.18.
For Cc1cccc(C)c1NC(=O)C1CCCCN1C (stereo not given) [Mepivacaine HCl], the Euclidean distance was 0.773.
For Cc1nc2cccc(N)c2c(=O)n1C1CCC(=O)NC1=O (stereo not given) [Avadomide(CC-122)], the Euclidean distance was 1.22.
In the case of CC[C@]1(O)C[C@@H]2CN(CCc3c([nH]c4ccccc34)[C@@](C(=O)OC)(c3cc4c(cc3OC)N(C)[C@H]3[C@@](O)(C(=O)OC)[C@H](OC(C)=O)[C@]5(CC)C=CCN6CC[C@]43[C@@H]65)C2)C1 [Vinblastine sulfate], the Euclidean distance is reported as 3.68.
CC1(COc2ccc3c(c2)ncn3-c2ccc3cccc(N4CCC(N)CC4)c3n2)COC1 showed an Euclidean distance of 3.9.
For CCCCNc1ncc(-c2ccc(CN3CCOCC3)cn2)c(NC2CCC(O)CC2)n1 (stereo not given), the Euclidean distance was 1.2.
Work on CC(C[N+](C)(C)C)OC(N)=O (stereo not given) [Bethanechol chloride] yielded an Euclidean distance of 0.995.
Work on CN1CCC(=C2c3ccccc3C=Cc3ccccc32)CC1 [Cyproheptadine hydrochloride] yielded an Euclidean distance of 1.06.
With O=C(NCc1ccccc1)c1csc(Nc2ccncn2)n1 [Thiazovivin] the Euclidean distance was 1.18.
CCC[C@@H]1C[C@@H](C(=O)N[C@@H]([C@H]2O[C@H](SC)[C@H](O)[C@@H](O)[C@H]2O)[C@H](C)Cl)N(C)C1 [Clindamycin HCl] gave an Euclidean distance of 0.576.
Cc1ccsc1/C=C/C1=NCCCN1C [Morantel tartrate] was tested, and the Euclidean distance was 0.834.
CN(C)c1nc(N(C)C)nc(N(C)C)n1 [Altretamine] showed an Euclidean distance of 0.902.
c1cnc(N2CCN(Cc3ccc4c(c3)OCO4)CC2)nc1 [Piribedil] gave an Euclidean distance of 0.769.
Compound Fc1cc(-c2cccc3ncc(-c4cnn(C5CCNCC5)c4)nc23)cc(F)c1CN1CCOCC1 has an Euclidean distance of 3.31.
With CN(C(=O)c1c(O)c2ccccc2n(C)c1=O)c1ccccc1 [Roquinimex] the Euclidean distance was 0.796.
COc1cccc(CCc2ccccc2OCC(CN(C)C)OC(=O)CCC(=O)O)c1 (stereo not given) [Sarpogrelate hydrochloride] gave an Euclidean distance of 1.36.
With Cc1csc(-c2nnc(Nc3ccc(Oc4ncccc4-c4ccnc(N)n4)cc3)c3ccccc23)c1 the Euclidean distance was 3.22.
In the case of N=C(N)NC(=O)c1nc(Cl)c(N)nc1N [Amiloride HCl], the Euclidean distance is reported as 0.988.
In the case of CCOC(=O)N1c2ccc(C(F)(F)F)cc2[C@@H](N(Cc2cc(C(F)(F)F)cc(C(F)(F)F)c2)C(=O)OC)C[C@H]1CC [Torcetrapib], the Euclidean distance is reported as 0.836.
CC(C)C(=O)Oc1ccc(CO)cc1[C@H](CCN(C(C)C)C(C)C)c1ccccc1 [Fesoterodine Fumarate] showed an Euclidean distance of 1.2.
Compound CC1(C)S[C@@H]2[C@H](NC(=O)[C@H](N)c3ccccc3)C(=O)N2[C@H]1C(=O)O [Ampicillin sodium] has an Euclidean distance of 0.444.
CCCCCOC(=O)Nc1nc(=O)n([C@@H]2O[C@H](C)[C@@H](O)[C@H]2O)cc1F [Capecitabine] was tested, and the Euclidean distance was 0.754.
CNC(=O)c1ccc2cc([C@@]3(O)CCn4cncc43)ccc2c1 [TAK-700 (Orteronel)] was tested, and the Euclidean distance was 0.683.
Work on CC1(C)OC[C@@H](COC(=O)CCc2ccc(OC[C@@H](O)CNCCNC(=O)N3CCOCC3)cc2)O1 [Landiolol hydrochloride] yielded an Euclidean distance of 0.835.
Compound CS(=O)(=O)c1ccc(C2=C(c3ccccc3)C(=O)OC2)cc1 [Rofecoxib] has an Euclidean distance of 0.859.
In the case of C=C1[C@H](CO)[C@@H](O)C[C@@H]1n1cnc2c(=O)[nH]c(N)nc21 [Entecavir], the Euclidean distance is reported as 1.16.
Work on CO[C@H]1C[C@@H]2CC[C@@H](C)[C@@](O)(O2)C(=O)C(=O)N2CCCC[C@H]2C(=O)O[C@H]([C@H](C)C[C@@H]2CC[C@@H](O)[C@H](OC)C2)CC(=O)[C@H](C)/C=C(\C)[C@@H](O)[C@@H](OC)C(=O)[C@H](C)C[C@H](C)/C=C/C=C/C=C/1C [Rapamycin (Sirolimus)] yielded an Euclidean distance of 1.97.
In the case of c1ccc2c(c1)CCCC2C1=NCCN1 (stereo not given) [Tetryzoline], the Euclidean distance is reported as 0.369.
Nc1ccc(S(=O)(=O)Nc2cnc3ccccc3n2)cc1 [Sulfaquinoxaline sodium] was tested, and the Euclidean distance was 0.727.
NC(=O)N1CCC(CC(=O)N2CCC([C@H]3c4ncc(Br)cc4CCc4cc(Cl)cc(Br)c43)CC2)CC1 [Lonafarnib] showed an Euclidean distance of 1.63.
For CNC[C@H](O)c1cccc(O)c1 [Phenylephrine HCl], the Euclidean distance was 0.809.
Compound CCn1cc(C(=O)O)c(=O)c2cc(F)c(N3CCNCC3)nc21 [Enoxacin Sesquihydrate] has an Euclidean distance of 1.38.
